Bioassay records: PubChem, National Center for Advancing Translational Sciences (NCATS)
FLuc counter = counter-screen for miR-21 project: firefly luciferase inhibitors or activators | purified FLuc, Km substrates, luminescence inhibition | Potency, µM (series often up to 57.5 µM), inactives show top-dose activity change, negative = inhibition, hits mostly inhibitors | 360,000 tested, 6.9% active | AID 588342;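 note: plate controls were vehicle for no effect and reference inhibitor for full effect; nearly all actives have a fitted effect of over 55% in size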
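Purified P. pyralis luciferase (10nM final) with 10uM D-luciferin and 10uM ATP (Km levels) in 50mM Tris acetate pH 7.5, 10mM Mg acetate, 0.01% Tween-20, 0.05% BSA; qHTS 6-point titration, ~60 µM downward; luminescence read.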
ELG1 genotoxic = induces genotoxicity in HEK293T cells with luciferase-tagged ELG1. HEK293T ELG1-luciferase reporter, luminescence, 16 h. AID 504466. Potency, µM (series often up to 46 µM), inactives show at the top dose activity change, positive = activation, hits mostly activators. 330,000 tested, 1.3% active; note: % of control where 0% means no effect; nearly all actives have a fitted effect of over 60% in size
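16 hr compound incubation (37 °C, 5% CO2) of HEK293T cells carrying luciferase-tagged ELG1; luciferase then measured by ONE-Glo luminescence after 30 min at RT.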
SMN2 splice enh = enhancers of SMN2 splice variant expression. HEK293 SMN2-luciferase splicing reporter, luminescence, 30-36 h. Potency, µM (titrated, usually from 46.1 µM), without a hit: at the top dose activity change, positive = activation, usual class: activators. 210,000 tested, 2.8% active. AID 1458; note: % of control where 0% means no effect; nearly all actives have a fitted effect of over 55% in size
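HEK293 cells carry an SMN2 […]–luciferase reporter in which exon 7 inclusion puts luciferase in frame. Cells were plated 10-12 h before compound addition, then incubated 30-36 h at 37C. ONE-Glo luminescence was read; sodium butyrate at 4.5 mM final served as control.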
NPC1 promoter act = NPC1 promoter activation; Huh7 NPC1 promoter luciferase reporter, 24 h; Potency, µM (series often up to 9.22 µM), without a hit: at the highest dose activation, usual class: activators; 320,000 tested, 2.4% active; AID 485313; note: % of control where 0% means no effect; nearly all actives have a fitted effect of over 60% in size
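In 1536-well qHTS, Huh7 cells harboring an NPC1 promoter–luciferase construct received compound for 24 h; activation was quantified by luminescence following luciferase reagent addition.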
Rab9 promoter act = Rab9 promoter activation | Huh7 Rab9 promoter-luciferase reporter, luminescence, 24 h | Potency, µM (series often up to 9.22 µM), inactives show at the highest dose activation, negative = inhibition, hits mostly activators | 320,000 tested, 2.8% active | AID 485297; note: % of control where 0% means no effect; nearly all actives have a fitted effect of over 60% in size
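Cell-based reporter: Huh7 stable for Rab9 promoter-driven luciferase, plated in reduced-serum medium with 10% FBS at 1500 cells/well, compound-treated 24 h at 37 °C, luminescence read after 10 min reagent.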
ELG1 repair inh = blocks ELG1-dependent DNA repair in HEK293T cells; Potency, µM (series often up to 46.1 µM), for inactives: at the top dose activity change, negative = inhibition, actives largely listed as inhibitors; HEK293T ELG1-luciferase reporter, luminescence, 16 h; DNA damage induced by 5-fluorouridine; 330,000 tested, 2.3% active; AID 504467; note: % is set by controls: 0 for no effect and ±100 for the full control effect; nearly all actives have a fitted effect of over 55% in size
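Step one: seed 2,000 cells per well. Step two: pin-transfer compound or DMSO alongside 5-fluorouridine. Step three: incubate 16 hr, 37 °C, 5% CO2. Step four: add ONE-Glo, wait 30 min, read luminescence.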
ELG1 FLuc counter = luciferase inhibition in cell-free luciferin readout for ELG1 hits | AID 624247 | cell-free firefly luciferase luminescence counter-screen, ViewLux | Potency, µM (top dose mostly 46.1 µM), for inactives: at the top dose activity change, negative = inhibition, most hits filed as inhibitors | shares compounds with ELG1 repair inh | 350 tested, 3% active; note: % is set by controls: 0 for no effect and ±100 for the full control effect
ELG1 Luc conf = confirmation of human ELG1-dependent DNA repair inhibitors | 670 tested, 68% active | HEK293T ELG1-luciferase levels, luminescence; cells co-treated with 5-fluorouridine | Potency, µM (titrated, usually from 46.1 µM), without a hit: at the top dose activity change, negative = inhibition, most hits filed as inhibitors | shares compounds with ELG1 repair inh; note: % is set by controls: 0 for no effect and ±100 for the full control effect; nearly all actives have a fitted effect of over 55% in size
ELG1-Luc MMS = MMS-stimulated human ELG1 repair inhibition, confirmed | shares compounds with ELG1 repair inh | HEK293T luciferase-tagged ELG1 level, MMS stimulated | Potency, µM (titrated, usually from 46.1 µM), for the others: top-dose activity change, negative = inhibition, usual class: inhibitors | 670 tested, 53% active | AID 624249; note: % is set by controls: 0 for no effect and ±100 for the full control effect; nearly all actives have a fitted effect of over 60% in size
ELG1 5-FU = confirmation of ELG1 repair inhibitors: viability with 5FU | cell viability with 5-FU, ELG1-dependent repair | Potency, µM (doses to about 46.1 µM), for inactives: at the highest dose activity change, negative = viability loss, actives largely listed as cytotoxic | shares compounds with ELG1 repair inh | 670 tested, under 10 active;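 note: ELG1-luc HEK293T cells cotreated with 5-fluorouridine at 10 µM final; viability measured 16 h after compound addition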
ELG1 MMS viab = confirmation of ELG1 repair inhibitors: viability with MMS | Cell viability with MMS, ELG1-dependent DNA repair | shares compounds with ELG1 repair inh | Potency, µM (doses to about 46.1 µM), inactives show at the top dose activity change, negative = viability loss, usual class: cytotoxic | 670 tested, 33% active;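 note: ELG1-luc HEK293T cells co-treated with 10 µM MMS; viability read 16 h after compound addition; % is set by controls: 0 for no effect and ±100 for the full control effect; nearly all actives have a fitted effect of over 60% in size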
ELG1 unstim viab = counter-screen for ELG1 repair inhibitors: unstimulated cell viability; shares compounds with ELG1 repair inh; cell viability counter-screen, unstimulated, luminescence; Potency, µM (highest dose often 45.9 µM), for the others: top-dose activity change, negative = loss of viability, actives largely listed as cytotoxic; 900 tested, 8% active; AID 624252;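 note: compound exposure lasted 16 hours before reading; % is set by controls: 0 for no effect and ±100 for the full control effect; nearly all actives have a fitted effect of over 55% in size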
FLuc enzyme = counter-screen for ELG1 repair inhibitors: firefly luciferase inhibition. Potency, µM (highest dose often 57.5 µM), for inactives: at the highest dose activity, negative = inhibition, actives largely listed as inhibitors. shares compounds with ELG1 repair inh. 350 tested, 10% active. purified firefly luciferase, luminescence counter-screen. AID 624253; note: % is set by controls: 0 for no effect and ±100 for the full control effect
* = called active by the depositor; ? = inconclusive; / = no result shown; [ ] = dose if it differs, or a comment. In the library only some 9.2% were active in any assay of this set; here they are far more common. Calls come from the whole dose curve; as a rule, active = well fitted curve in the direction sought with a large enough effect; inconclusive = small, poorly fitted or top-dose-only effect, or another doubt; inactive = no such curve, though single readings can be large; an effect the other way counts as inactive or inconclusive. Potency is the fitted concentration of half-maximal effect.

SMILES | FLuc counter | ELG1 genotoxic | SMN2 splice enh | NPC1 promoter act | Rab9 promoter act | ELG1 repair inh | ELG1 Luc conf | ELG1-Luc MMS | ELG1 5-FU | ELG1 MMS viab | ELG1 unstim viab | others
O=C(NCC1CCCN1S(=O)(=O)c1cccs1)c1cccc([N+](=O)[O-])c1 (configuration not stated) | -1% | -3% | / | -1% | 2% | 17% | / | / | / | / | /
O=C(O)c1ccccc1SCc1nc2ccccn2c1Br | ? | 2% | 6% | 0% | 1% | 8% | / | / | / | / | /
COc1cc2cc(CN(Cc3cccnc3)C(=O)Nc3ccccc3F)c(=O)[nH]c2cc1OC | -5% | -4% | / | -6% | 1% | 5.8µM* | 10µM* | 1% | ? | -1% | -8% | ELG1 FLuc counter=-5%;FLuc enzyme=-14%
COc1ccccc1NC(=O)N(Cc1ccco1)Cc1cc2ccc(C)c(C)c2[nH]c1=O | ? | -24% | -24% | -21% | -7% | 8.2µM* | 4µM* | ? | 4% | ? | ? | ELG1 FLuc counter=10%;FLuc enzyme=-17%
O=C(O)CCn1cc(C(=O)O)c(-c2ccccc2)n1 | 0% | 3% | / | -1% | -2% | ? | / | / | / | / | /
COc1ccc(CCNc2ncnc3sccc23)cc1OC | -4% | -12% | -73% | -41% | -38% | 0.29µM* | ? | 0.28µM* | 0% | 0.4µM* | ? | ELG1 FLuc counter=12%;FLuc enzyme=-10%
COc1ccc(C)cc1NC(=O)CN1CCCC1c1ccc2c(c1)OCCCO2 (configuration not stated) | / | -10% | / | / | / | 4.1µM* | 3.1µM* | 18µM* | ? | ? | -10%
Cc1ccc2ccccc2c1COC(=O)c1nonc1N | 2% | 1% | 21% | 1% | -2% | 2% | / | / | / | / | /
COc1ccc(-c2c(=O)n(OC)c3ccccc3[n+]2[O-])cc1OC | -3% | 1% | / | -4% | 12% | 4% | / | / | / | / | /
CCN(CC)S(=O)(=O)c1ccc(N2CCOCC2)c(NC(=O)c2[nH]c(C)c(C(C)=O)c2C)c1 | / | 10µM* | / | / | / | ? | / | / | / | / | -7%
COc1cc2c(cc1OC)C(COc1ccc3c(C)cc(=O)oc3c1)N(C(=O)c1ccco1)CC2 (configuration not stated) | -3% | 1% | 19% | -7% | -4% | 2.3µM* | 5.6µM* | 22µM* | -4% | ? | ? | ELG1 FLuc counter=6%;FLuc enzyme=-10%
Cc1coc2cc3oc(=O)c(CC(=O)N[C@@H](CC(C)C)C(=O)O)c(C)c3cc12 | 2% | 0% | / | 1% | -4%[1.84 µM] | 2% | / | / | / | / | /
Cc1ccc(C(=O)NC(=S)N2CCCCCC2)cc1 | / | -1% | / | -6% | 2% | ? | / | / | / | / | /
COCC(=O)Nc1ccc(C)c(Cl)c1 | -5% | 1% | -8% | -1% | 1% | 14% | / | / | / | / | /
O=C(CSc1nc2ccc(NC(=O)CSc3nnnn3Cc3ccccc3)cc2s1)Nc1ccccc1 | -1% | 7% | -8% | -1% | -2% | 4.6µM* | ? | 7.9µM* | -2% | 13µM* | ?
Cc1ccc(C(C)C)c(OCC(=O)Nc2ccc(C(=O)OC3CCCCC3)cc2)c1 | 6% | / | -9% | / | / | / | / | / | / | / | /
Cc1ccsc1C(=O)NCCC(c1ccccc1)c1ccccc1 | -1% | 0% | -11% | 1% | -6% | -5% | / | / | / | / | /
Fc1ccc(Nc2nc(-c3ccncc3)nc3ccccc23)cc1F | 3% | -1% | -5% | 7% | -2% | 1.8µM* | 1.4µM* | ? | ? | -7% | ? | ELG1 FLuc counter=2%;FLuc enzyme=4%
COc1ccc([C@H]2Cc3cc(O)cc(O)c3C(=O)O2)cc1O | / | 5.2µM* | / | / | / | ? | / | / | / | / | 9%
O=C(Nc1ccc(OCC(=O)N2CCOCC2)cc1)Nc1cccc2ccccc12 | -10% | -2% | / | -3% | -1% | -5% | / | / | / | / | /
Cc1ccc(-c2nnc(NCc3nc4ccccc4[nH]3)c3ccccc23)cc1S(=O)(=O)N1CCOCC1 | 1% | -6% | -67% | -3% | -8% | 4.6µM* | 7.1µM* | 16µM* | 9% | ? | ?
COc1ccc(S(=O)(=O)N2CCOCC2)cc1NC(=O)c1cccc2c(=O)c(C)c(-c3ccccc3)oc12 | -1% | -6% | / | -5% | -2% | 4.1µM* | 4.4µM* | -3% | 13% | 6% | -18%
O=C1NC[C@H](c2ccccc2)OC(=O)[C@H](Cc2ccc(F)cc2)C/C=C\C[C@H]1CC(=O)N(CCO)Cc1ccccc1 | / | -14% | / | / | / | 1.3µM* | 5.6µM* | 2.8µM* | ? | ? | ?
Cc1ccc(-c2c[n+](Cc3ccc(Cl)cc3)c3n2CCC3)cc1 | 7% | -15% | / | -7% | -26% | 2.6µM* | ? | 7.9µM* | -4% | 7.9µM* | 4µM* | ELG1 FLuc counter=-14%;FLuc enzyme=-10%
